DT40 TDP1 CPT = qHTS for Inhibitors of human tyrosyl-DNA phosphodiesterase 1 (TDP1): qHTS in cells in presence of CPT; Potency, µM (titrated, usually from 46.2 µM), for inactives: at the top dose activity change, negative = growth inhibition, usual class: inhibitors; 420,000 tested, 12% active; chicken DT40 Tdp1-/-;hTDP1 cells + 20 nM CPT, ATP luminescence, 48 h; note: potency is the fitted concentration of half-maximal effect; nearly all actives have a fitted effect of over 55% in size
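Cell growth measured by CellTiter-Glo luminescence after a minimum 48 h, 37 C compound exposure with 20 nM CPT in Tdp1-knockout DT40 cells stably expressing hTDP1, seeded 400/well; qHTS titration format.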
HT1080NT lethal = qHTS for induction of synthetic lethality in tumor cells producing 2HG: qHTS for the HT-1080-NT fibrosarcoma cell line; HT-1080-NT fibrosarcoma viability, CellTiter-Glo ATP luminescence, 48 h; Potency, µM (highest dose often 46.1 µM), inactives show at the highest dose activity, negative = less viability, actives largely listed as cytotoxic; 360,000 tested, 1.6% active; AID 686970, 2013;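 note: NT is the 2HG producing partner of a matched IDH1 knockdown line; potency is the fitted concentration of half-maximal effect; 0% = DMSO-treated cells and -100% = media-only wells without cells; nearly all actives have a fitted effect of over 55% in size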
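Toxicity toward the 2HG-producing NT line was scored as %Activity, normalised to DMSO and no-cell wells, from CellTiter-Glo luminescence after 48 hours' treatment.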
TDP1 cell noCPT = qHTS for Inhibitors of human tyrosyl-DNA phosphodiesterase 1 (TDP1): qHTS in cells in absence of CPT; Potency, µM (highest dose often 46.2 µM), inactives show top-dose activity change, negative = growth inhibition, most hits filed as inhibitors; DT40 Tdp1-/- hTDP1 cells, no CPT, ATP luminescence, 48 h; 420,000 tested, 15% active; note: potency is the fitted concentration of half-maximal effect; nearly all actives have a fitted effect of over 55% in size
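Growth kinetics read by CellTiter-Glo luminescence after ≥48 hr at 37 °C. Cells: DT40 Tdp1-/- stably carrying human TDP1, 400 per well, compound exposure in the absence of CPT (DMSO vehicle).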
HT1080 IDH1KD tx = qHTS for induction of synthetic lethality in tumor cells producing 2HG: qHTS for the HT-1080-IDH1KD cell line. HT-1080 IDH1 knockdown viability, ATP luminescence, 48 h. Potency, µM (series often up to 46.1 µM), inactives show at the top dose activity, negative = toxicity, usual class: cytotoxic. 360,000 tested, 2% active. AID 686971, 2013;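 note: potency is the fitted concentration of half-maximal effect; 0% = DMSO wells and -100% = cell-free medium wells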
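Assay cells: HT-1080 with IDH1 knockdown, 750 per well, RPMI/5% FBS. Exposure: 48 h at 37 °C following 2 h pre-incubation. Read: CellTiter-Glo luminescence; fitted concentration-response, curve class assigned.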
IL-1B inflam inh = qHTS for Inhibitors of Inflammasome Signaling: IL-1-beta AlphaLISA Primary Screen. THP-1 LPS/ATP IL-1B secretion, AlphaLISA, 16 h; stronger effect = lower value. activity change, % at 57.5 µM. 360,000 tested, 4.7% active. AID 743279, 2014; in the data active = activity change below about -50%; inconclusive = mostly about -30% to -49%
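THP-1 cells pretreated 1 hr with compounds (up to 57.5 uM final), then stimulated with LPS (250 ng/mL final) plus ATP (1.25 mM final); secreted IL-1B measured by AlphaLISA after 16 hr, decreased signal indicating inhibition.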
12-LOX inh = Primary qHTS assay for inhibitors of human arachidonate 12S-lipoxygenase (ALOX12): Round 2; Polyunsaturated fatty acid lipoxygenase ALOX12 (Homo sapiens), P18054; purified 12hLO, xylenol orange hydroperoxide absorbance; Potency, µM (top dose mostly 108 µM), inactives show at the highest dose activity change, negative = inhibition, usual class: inhibitors; 580,000 tested, 1.1% active; AID 1671190, 2021; note: potency is the fitted concentration of half-maximal effect
Target sequence (P18054 whole entry, looked up): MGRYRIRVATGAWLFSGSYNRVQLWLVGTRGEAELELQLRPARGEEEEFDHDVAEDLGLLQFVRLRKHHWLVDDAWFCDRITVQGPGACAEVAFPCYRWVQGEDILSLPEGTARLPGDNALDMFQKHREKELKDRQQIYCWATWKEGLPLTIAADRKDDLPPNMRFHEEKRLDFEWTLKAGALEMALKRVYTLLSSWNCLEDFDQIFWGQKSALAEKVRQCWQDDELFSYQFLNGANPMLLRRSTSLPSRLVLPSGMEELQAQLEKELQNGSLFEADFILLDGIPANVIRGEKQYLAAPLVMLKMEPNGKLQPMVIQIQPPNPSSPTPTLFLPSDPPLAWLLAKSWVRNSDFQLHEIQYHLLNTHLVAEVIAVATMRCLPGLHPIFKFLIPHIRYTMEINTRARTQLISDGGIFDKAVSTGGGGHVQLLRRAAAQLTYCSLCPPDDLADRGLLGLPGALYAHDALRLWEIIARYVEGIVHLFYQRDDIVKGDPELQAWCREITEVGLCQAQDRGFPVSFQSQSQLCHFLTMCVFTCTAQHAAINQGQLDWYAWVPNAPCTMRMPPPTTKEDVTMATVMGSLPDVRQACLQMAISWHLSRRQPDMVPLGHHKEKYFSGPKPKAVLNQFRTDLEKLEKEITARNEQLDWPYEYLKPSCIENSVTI
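Hydroperoxide product was detected by ferrous iron/xylenol orange as the 573 to 405 nm absorbance ratio. Arachidonic acid at 40 uM (final) was turned over for 30 min at room temperature by 150 nM human 12hLO, pH 7.0 Hepes buffer, after 15 min compound preincubation.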
* marks the source's active call; other numbers are inactive results; ? = inconclusive; / = no result given; [ ] = another dose, or the depositor's remark. The entries come from a sample that favours hits as a whole. Unless noted, calls come from the whole dose curve; as a rule, active = well fitted curve in the direction sought with a large enough effect; inconclusive = small, poorly fitted or top-dose-only effect, or another doubt; inactive = no such curve, though single readings can be large; an effect the other way counts as inactive or inconclusive. Unless noted, % is set by controls: 0 for no effect and ±100 for the full control effect.

SMILES | DT40 TDP1 CPT | HT1080NT lethal | TDP1 cell noCPT | HT1080 IDH1KD tx | IL-1B inflam inh | 12-LOX inh
CCCCn1nnnc1C(c1cccc2ccccc12)N1CCC2(CC1)C(=O)NCN2c1ccccc1 (stereo not drawn) | ? | ? | ? | ? | / | -13%
CCN(CC)C[C@H]1CN2CC[C@H]1C[C@@H]2CNC(=O)NC(C)C | / | / | / | / | / | 34%[176 µM]
CC(C)[N+]12CCC(CC1)C(C(O)(c1ccccc1)c1ccccc1)C2 (stereo not drawn) | -11% | -5% | -21% | 3% | -1 | 0%
C[C@@]12CC[C@@H]3c4ccc(O)cc4C[C@H](CCCCCCCCCS(=O)CCCC(F)(F)C(F)(F)F)[C@H]3[C@@H]1CC[C@@H]2O (stereo partly drawn) | -58% | / | 12µM* | / | / | 0%
COC(=O)c1ccc(CCN)cc1 | / | / | / | / | / | -38%
CCc1ccc(-n2nc(C)c3c(C(=O)NCCc4ccc(OC)c(OC)c4)cc(C)nc32)cc1 | 18µM* | / | 18µM* | / | / | 0%
CC(=O)c1ccc(NC(=O)NC[C@H]2C[C@@H]3CCN2C[C@@H]3c2cc(-c3ccco3)nc(C)n2)cc1 | / | / | / | / | / | -4%
CC(=O)NC[C@H]1C[C@@H]2CCN1C[C@@H]2c1cc(-c2ccc3ccccc3c2)nn1C | / | / | / | / | / | 96%[176 µM]
Cc1ccccc1N1C(=O)NC(=O)/C(=C/c2ccc(N3CCOCC3)o2)C1=O | 2% | 13% | -13% | 7% | / | ?
Cc1c(C(=O)Cn2c(C)nc3ccccc32)c2ccccc2n1C | / | / | / | / | / | 1%
CC12CCC3C(CCC4(O)CC(O)CCC34C=O)C1(O)CCC2C1=CC(=O)OC1 (stereo not drawn) | 10µM* | 1.6µM* | 7.3µM* | 1.5µM* | ? | -3%
O=C1C(I)=CC(=C(c2cc(I)c(O)c(I)c2)c2ccccc2C(=O)O)C=C1I | ? | / | ? | / | / | 5.1µM*
O=C(Nc1ccc(Br)cc1C(=O)c1ccccc1)c1ccccc1 | ? | / | ? | / | / | 0%
O=C1CN=C(c2ccccc2)c2cc(Br)ccc2N1Cc1cc(=O)n2ccccc2n1 | ? | 8% | ? | 10% | -15 | 11%
COC(=O)C[C@](O)(CCCC(C)(C)O)C(=O)O[C@@H]1C(OC)=CC23CCCN2CCc2cc4c(cc2[C@H]13)OCO4 (stereo partly drawn) | 0.013µM* | / | 0.0094µM* | / | / | /
CCOC(=O)c1oc2ccc(S(=O)(=O)n3nc(-c4ccc(Br)cc4)cc3N)cc2c1C | 21µM* | / | 12µM* | / | / | 2%
CC(=O)O[C@@]12CO[C@@H]1C[C@H](OC1OCC(O)C(O)C1O)[C@@]1(C)C(=O)[C@H](O)C3=C(C)[C@@H](OC(=O)[C@H](O)[C@@H](NC(=O)c4ccccc4)c4ccccc4)C[C@@](O)([C@@H](OC(=O)c4ccccc4)C12)C3(C)C (stereo partly drawn) | 1.2µM* | 3.3µM* | 1µM* | 5.8µM* | 11 | 16%
COc1ccc(-c2cc([C@H]3CN4CC[C@H]3C[C@@H]4CNC(=O)Nc3cccc(C(C)=O)c3)n(C)n2)cc1OC | / | / | / | / | / | 28%
COc1cc(CC(C)N)cc(OC)c1OC (stereo not drawn) | 4%[92.5 µM] | / | -6%[92.5 µM] | / | / | /
O=C(Nc1ccc(Br)cc1)c1cc(Br)cc(Br)c1O | -25% | / | -2% | / | / | 40µM*
COC(=O)C[C@@](O)(CCC(C)(C)O)C(=O)O[C@@H]1C(OC)=C[C@]23CCCN2CCc2cc4c(cc2[C@@H]13)OCO4 | / | / | / | / | / | 14%[57.4 µM]
Cc1ccc(C)c(S(=O)(=O)Nc2ccc3c(c2)CCCN3C(=O)c2cccs2)c1 | 16µM* | / | 18µM* | / | / | -3%
